# Sfp PPTase inh – inhibitors of Bacillus subtilis Sfp phosphopantetheinyl transferase. hit rate 3.5% among 310,000. AID 1490. Potency, µM, most hits filed as inhibitors. Biochemical Sfp PPTase activity, qHTS. Q9F4F7;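 further: the enzyme is Sfp with the accession as filed and its product quenches rhodamine fluorescence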
#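 After 15 min at room temperature with compound, 15 nM Sfp received 5 uM rhodamine-CoA plus 12.5 uM BHQ-2-ybbR (50 mM Hepes pH 7.6, 10 mM MgCl2). Rate came from the fluorescence difference over 30 min, ex 525/em 598 nm.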
# HP1b chromo inh – HP1-beta chromodomain-methylated histone interaction inhibition | hit rate 0.56% among 390,000 | AID 540317 | Potency, µM (highest dose often 114 µM), hits mostly inhibitors | AlphaScreen HP1-beta / biotin-H3K9me3 peptide binding; further: nearly all actives have a fitted effect of over 70% in size
# Target sequence (P83916 whole entry, looked up): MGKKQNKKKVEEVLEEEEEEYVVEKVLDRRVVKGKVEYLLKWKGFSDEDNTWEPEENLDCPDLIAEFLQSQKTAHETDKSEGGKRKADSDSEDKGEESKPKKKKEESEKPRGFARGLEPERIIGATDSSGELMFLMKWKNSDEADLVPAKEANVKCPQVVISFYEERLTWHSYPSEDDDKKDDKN
#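 Compound inhibition of the preformed complex between 50 nM HP1-beta and 50 nM biotinylated H3K9me3 peptide was read by AlphaScreen. Buffer was PBS pH 7.4 with 0.01% Tween-20. Incubations ran 30 min at room temperature, with 10 ug/mL donor/acceptor beads.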
# BAZ2B inh – inhibitors of human BAZ2B bromodomain; AlphaScreen BAZ2B-H3K14Ac peptide displacement; Potency, µM (titrated, usually from 114 µM), hits mostly inhibitors; hit rate 4.4% among 360,000; further: nearly all actives have a fitted effect of over 60% in size
#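 Protein-peptide AlphaScreen: BAZ2B 50 nM, b-H3K14Ac 50 nM, 1x PBS pH 7.4 + 0.01% Tween-20. Preincubation 30 min RT; cpd 30 min RT (top 110 uM); beads 20 min RT, light-protected.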
# G9a inh – blocks human histone lysine methyltransferase G9a | Q96KQ7 | G9a H3K9 monomethylation, AlphaScreen, 2 h | Potency, µM (titrated, usually from 102 µM), usual class: inhibitors | hit rate 8.8% among 350,000 | AID 504332; further: nearly all actives have a fitted effect of over 75% in size
# Target sequence (Q96KQ7 913-1193 limits assumed): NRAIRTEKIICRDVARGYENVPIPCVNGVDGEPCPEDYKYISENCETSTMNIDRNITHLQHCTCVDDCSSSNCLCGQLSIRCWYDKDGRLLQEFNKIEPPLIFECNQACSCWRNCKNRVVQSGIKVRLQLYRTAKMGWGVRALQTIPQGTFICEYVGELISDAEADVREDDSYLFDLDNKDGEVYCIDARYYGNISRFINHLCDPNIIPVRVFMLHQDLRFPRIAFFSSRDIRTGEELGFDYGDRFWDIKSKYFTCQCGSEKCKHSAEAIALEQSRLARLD
#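 Chemiluminescent proximity detection of H3K9 monomethylation, read after 10 min bead incubation in the dark. Reaction: 20 nM G9a, 500 nM biotin-H3K9 peptide, 20 uM SAM cofactor, 2 h, room temperature, following 15 min enzyme-compound preincubation.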
# L3MBTL1 block – L3MBTL1 (human) inhibition. Q9Y468. AlphaScreen L3MBTL1–H3K9me1 peptide binding. Potency, µM (top dose mostly 57.1 µM), usual class: inhibitors. hit rate 0.66% among 230,000. AID 485360; further: nearly all actives have a fitted effect of over 60% in size
#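 Read-out is AlphaScreen signal from streptavidin donor and nickel chelate acceptor beads (10 ug/mL final each) bridging L3MBTL1 (50 nM) and biotinylated K9-monomethylated H3(1-15) peptide (75 nM), after 30 min compound exposure at room temperature.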
# JMJD2A Tudor inh – inhibitors of human JMJD2A Tudor domain | hit rate 4.4% among 390,000 | Potency, µM (top dose mostly 114 µM), usual class: inhibitors | AlphaScreen JMJD2A-Tudor / H3K4me3 peptide binding | O75164; further: nearly all actives have a fitted effect of over 50% in size
# A number is an active result; - = inactive; ? = inconclusive; . = not tested or not shown; ! = not active in a repeat; [ ] = another dose, or the depositor's remark. A selection: hits, their analogues and other compounds. The true share with any hit is near 12%. The call rests on the fitted dose curve; in most records, active means well fitted curve in the direction sought with a large enough effect; inconclusive means small, poorly fitted or top-dose-only effect, or another doubt; inactive means no such curve, though single readings can be large; an effect the other way counts as inactive or inconclusive.
SMILES,Sfp PPTase inh,HP1b chromo inh,BAZ2B inh,G9a inh,L3MBTL1 block,JMJD2A Tudor inh
O=C(c1ccc2c3c(cccc13)CC2)C1CCCN(Cc2ccc(OCCO)cc2)C1 (stereo not given),-,-,?,.,-,-
COc1cccc(C(C[N+](=O)[O-])c2c(C)[nH]n(-c3ccccc3)c2=O)c1 (stereo not given),28.2µM,-,?,10µM,.,-
O=C(c1ccco1)N1CCN(Cc2cccnc2)CC1,?,-,25.1µM,3.55µM,.,3.55µM
O=c1[nH]c2c(s1)C(c1ccco1)C1C3CCC(C3)C1S2 (stereo not given),44.7µM,-,50.1µM,7.94µM,.,?
Cc1ccc(C(c2sc3nc(-c4ccco4)nn3c2O)N2CCN(c3ccc(F)cc3)CC2)cc1 (stereo not given),.,?,-,-,.,?
CCn1cnc2cc(NCc3ccccc3Cl)ccc21,-,?,?,44.7µM,.,?
Cc1ccc(CNC(=O)CCc2nnc3n(C)c(=O)c4sccc4n23)cc1,.,-,-,-,.,-
Cc1cc(N/N=C/c2c[nH]c3ccccc23)c2ccccc2n1,-,-,-,.,-,-
CCc1ccc(C(=O)c2cn(CC(=O)Nc3ccc(F)c(F)c3)c3cc(OC)c(OC)cc3c2=O)cc1,.,-,79µM,-,.,-
O=c1cc(N2CCNCC2)nc2sc(-c3ccncc3)nn12,.,.,.,.,.,-
COc1cc(OC)c(OC)cc1/C=C1\Oc2cc(OS(C)(=O)=O)ccc2C1=O,-,-,-,40µM,?,?
COc1ccc(Nc2nc3c(S(=O)(=O)c4ccc(Br)cc4)nnn3c3ccsc23)c(OC)c1,.,-,-,-,.,-
CCN1CCN(C(=O)c2cnn(-c3ccc(F)cc3)c2-n2cccc2)CC1,.,-,-,-,.,-
CN1C2CCC1/C(=C\c1ccc(F)cc1)C(=O)/C2=C/c1ccc(F)cc1,-,-,-,-,-,-
CCC(=C(CC)c1ccc(O)cc1)c1ccc(O)cc1,-,.,.,-[21.5 µM],.,.
CCOc1ccc(-c2nc3c(c(CC)nn3-c3ccccc3)c3cc(OC)c(OC)cc23)cc1,.,-,-,-,.,-
Cc1cnc(C(=O)OCC(=O)NC(=O)c2ccccc2)cn1,.,-,?,45µM,-,-
O=C(Cc1n[nH]c(=O)c2ccccc12)OCC(=O)c1ccccc1Cl,.,-,-,-,-,-
CCc1ccc(C(=O)c2cn(CC(=O)Nc3cc(OC)cc(OC)c3)c3ccc(CC)cc3c2=O)cc1,.,-,-,-,.,-
CCn1c(CSc2nnc(-c3cccnc3)n2-c2ccccc2C)nc2cc(C(=O)O)ccc21,?,.,?,13µM,?,.
CC(C)(C)C(=O)CSc1nc2ccsc2c(=O)n1Cc1ccccc1Cl,.,-,-,-,.,-
Cn1cc(C(=O)NCCc2ccccc2)c(=O)c2cc(S(=O)(=O)N3CCCCCC3)ccc21,.,-,.,-,.,-
CC(C)CNc1cc(N2CCCC2)ccc1[N+](=O)[O-],-,-,?,11µM,-,?
Cc1c(NS(=O)(=O)c2ccc(C(C)(C)C)cc2)c(=O)n(-c2ccccc2)n1C,.,-,-,-,.,-
CN(Cc1ccccc1)C(=O)C1CCN(S(=O)(=O)c2ccc3nc4c(c(C(=O)O)c3c2)CCCC4)CC1,-,-,50µM,?,.,-
SMILES,Sfp PPTase inh,HP1b chromo inh,BAZ2B inh,G9a inh,L3MBTL1 block,JMJD2A Tudor inh
CCCc1ccccc1OCCNC(C)=O,-,-,-,-,-,16µM
CCOC(=O)c1ccc(N=c2scc(C)n2CC)cc1,-,?,39.8µM,22.4µM,-,39.8µM
O=C(O)c1nnsc1-c1csnn1,.,-,.,.,.,-
CCOC(=O)c1sc(S(C)=O)c2c1CCc1conc1-2 (stereo not given),40µM,-,-,32µM,-,-
COc1cc(=O)n2c(-c3ccccc3)csc2n1,-,-,-,-,-,-[11.4 µM]
CC(=O)c1cc(-c2ccccc2)n(CCC(=O)NC2CCCCC2)c1C,-,-,50.1µM!,-,-,-
Cc1ccc(C2c3[nH]c4ccccc4c3CCN2C(=O)Nc2ccc(C)c(C)c2)cc1 (stereo not given),.,-,?,-,.,?
CCOC(=O)c1c(-c2ccc(C)cc2)csc1NC(=O)c1cc(=O)c2cc(Cl)ccc2o1,.,-,-,-,.,-
O=c1cc(O)n(-c2ccc(Cl)cc2)c(=S)[nH]1,50µM,-,-,10µM,.,-
Cc1nc2ccccc2c(=O)n1/N=C/c1ccc2ccccc2c1O,-,-,?,28.2µM,31.6µM,?
